# Data: PubChem BioAssay
# Unmarked numbers belong to inactive results. For some assays here: Measured potencies and affinities stand elsewhere. Activity calls are given as the source filed them. Unless noted, no rule for the calls is given here.
# Experiments:
# [1] = antimalarial activity against Dd2 strain (AID 2302;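 active = growth inhibition above 50% at the single 2 µM test dose, taken to imply half-maximal potency below 2 µM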;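 also: 0% = DMSO untreated growth and 100% = chloroquine plus artemisinin killed control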); conditions: P. falciparum Dd2 in RBCs, LDH growth readout, 72 h; at 2 µM; hits give high values
# [2] = human hepatoma cell viability loss – ATP luminescence, cytotoxicity control for P. falciparum antimalarial project, primary screen (AID 2303;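 active = inhibition above 50%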;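 also: 0% = DMSO wells and 100% = digitonin-killed cells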); conditions: HepG2 viability, 24-48 h, at 10 µM, hits give high values
# [3] = target: L-lactate dehydrogenase (Plasmodium falciparum (isolate CDC / Honduras)) (UniProt Q27743); experiment: PfLDH activity inhibition – cell lysate, 3D7 strain, counter-screen for P. falciparum growth inhibition project (AID 2304);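 also: 0% = vehicle and 100% = reference inhibitor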; conditions: P. falciparum 3D7 crude extract, LDH APAD/NBT absorbance; at 2 µM; hits give high values
# Chain of L-lactate dehydrogenase (Plasmodium falciparum (isolate CDC / Honduras)) (Q27743 whole entry, looked up): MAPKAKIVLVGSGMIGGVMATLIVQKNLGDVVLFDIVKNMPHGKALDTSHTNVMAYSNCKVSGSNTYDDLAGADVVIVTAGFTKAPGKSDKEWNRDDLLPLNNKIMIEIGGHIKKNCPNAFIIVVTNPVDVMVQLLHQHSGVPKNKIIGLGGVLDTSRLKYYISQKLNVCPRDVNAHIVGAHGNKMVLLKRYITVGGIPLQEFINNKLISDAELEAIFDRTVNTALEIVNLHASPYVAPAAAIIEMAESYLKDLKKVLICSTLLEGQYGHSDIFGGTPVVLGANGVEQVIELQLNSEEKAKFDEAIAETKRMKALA
# [4] = inhibition of 3D7 malaria parasite growth – strain 3D7 (AID 2306);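 also: 0% = DMSO wells and 100% = chloroquine plus artemisinin control wells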; conditions: P. falciparum 3D7 erythrocytic growth, LDH absorbance, 72 h; at 2 µM; hits give high values
# [5] = target: Calcium-dependent protein kinase 1 (Plasmodium falciparum (isolate 3D7)) (UniProt P62344); experiment: PfCDPK1 kinase inhibitors, biochemical, TCAMS library (AID 1159585; cut-off not given, nearly all actives have IC50 up to about 0.98 µM;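 also: inhibitors leave more ATP so luminescence rises with inhibition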); conditions: recombinant PfCDPK1, Kinase-Glo ATP depletion luminescence
# Chain of Calcium-dependent protein kinase 1 (Plasmodium falciparum (isolate 3D7)) (P62344 whole entry, looked up): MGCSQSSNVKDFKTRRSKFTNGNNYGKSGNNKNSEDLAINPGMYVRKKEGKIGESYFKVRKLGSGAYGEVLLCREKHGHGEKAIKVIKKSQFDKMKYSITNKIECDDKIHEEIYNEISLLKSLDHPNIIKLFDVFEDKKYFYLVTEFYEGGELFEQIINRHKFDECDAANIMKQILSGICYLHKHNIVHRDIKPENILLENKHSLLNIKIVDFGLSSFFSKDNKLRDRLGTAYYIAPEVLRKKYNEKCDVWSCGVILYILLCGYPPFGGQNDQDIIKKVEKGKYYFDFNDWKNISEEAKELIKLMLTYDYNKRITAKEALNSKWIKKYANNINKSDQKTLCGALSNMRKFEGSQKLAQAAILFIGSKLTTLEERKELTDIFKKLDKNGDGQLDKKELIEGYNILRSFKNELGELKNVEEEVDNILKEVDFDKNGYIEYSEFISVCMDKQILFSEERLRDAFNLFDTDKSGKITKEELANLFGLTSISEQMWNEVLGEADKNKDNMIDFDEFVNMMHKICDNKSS
# [6] = target: Plasmodium falciparum protein kinase 6 (PK6, PF3D7_1337100) (UniProt Q8IDW1); experiment: PfPK6 kinase inhibitors, biochemical, TCAMS library (AID 1159586); conditions: recombinant PfPK6, Kinase-Glo ATP depletion luminescence
# Chain of Plasmodium falciparum protein kinase 6 (PK6, PF3D7_1337100) (Q8IDW1 1-305): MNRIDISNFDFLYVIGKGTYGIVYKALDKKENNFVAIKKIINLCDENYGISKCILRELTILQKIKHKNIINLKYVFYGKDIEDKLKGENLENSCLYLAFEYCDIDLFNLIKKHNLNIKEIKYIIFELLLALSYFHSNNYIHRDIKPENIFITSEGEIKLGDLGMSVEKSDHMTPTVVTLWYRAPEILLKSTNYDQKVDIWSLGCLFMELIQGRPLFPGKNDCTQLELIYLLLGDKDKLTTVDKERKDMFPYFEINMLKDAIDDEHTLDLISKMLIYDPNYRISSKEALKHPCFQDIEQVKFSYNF
# [7] = target: Protein kinase 7 (PK7), Plasmodium falciparum 3D7 (PF3D7_0213400) (UniProt Q7YTF7); experiment: inhibition of Plasmodium PK7 catalytic activity – biochemical, TCAMS antimalarial set, Kinase-Glo luminescence (AID 1159587); conditions: recombinant PfPK7, Kinase-Glo ATP depletion luminescence
# Chain of Protein kinase 7 (PK7), Plasmodium falciparum 3D7 (PF3D7_0213400) (Q7YTF7 1-343): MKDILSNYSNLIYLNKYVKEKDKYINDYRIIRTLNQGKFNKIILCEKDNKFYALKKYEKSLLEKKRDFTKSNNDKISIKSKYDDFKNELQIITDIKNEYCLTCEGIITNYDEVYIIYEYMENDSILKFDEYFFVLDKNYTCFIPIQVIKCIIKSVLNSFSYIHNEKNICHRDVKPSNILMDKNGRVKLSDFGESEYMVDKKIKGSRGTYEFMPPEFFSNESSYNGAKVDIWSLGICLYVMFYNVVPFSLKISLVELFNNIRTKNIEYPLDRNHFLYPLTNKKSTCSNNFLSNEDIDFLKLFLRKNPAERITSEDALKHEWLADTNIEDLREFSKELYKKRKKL
# [8] = target: Calcium-dependent protein kinase 4 (Plasmodium falciparum (isolate 3D7)) (UniProt Q8IBS5); experiment: PfCDPK4 kinase inhibitors, biochemical, TCAMS library (AID 1159588; cut-off not given, nearly all actives have IC50 up to about 0.91 µM); conditions: recombinant PfCDPK4, Kinase-Glo ATP depletion luminescence
# Chain of Calcium-dependent protein kinase 4 (Plasmodium falciparum (isolate 3D7)) (Q8IBS5 whole entry, looked up): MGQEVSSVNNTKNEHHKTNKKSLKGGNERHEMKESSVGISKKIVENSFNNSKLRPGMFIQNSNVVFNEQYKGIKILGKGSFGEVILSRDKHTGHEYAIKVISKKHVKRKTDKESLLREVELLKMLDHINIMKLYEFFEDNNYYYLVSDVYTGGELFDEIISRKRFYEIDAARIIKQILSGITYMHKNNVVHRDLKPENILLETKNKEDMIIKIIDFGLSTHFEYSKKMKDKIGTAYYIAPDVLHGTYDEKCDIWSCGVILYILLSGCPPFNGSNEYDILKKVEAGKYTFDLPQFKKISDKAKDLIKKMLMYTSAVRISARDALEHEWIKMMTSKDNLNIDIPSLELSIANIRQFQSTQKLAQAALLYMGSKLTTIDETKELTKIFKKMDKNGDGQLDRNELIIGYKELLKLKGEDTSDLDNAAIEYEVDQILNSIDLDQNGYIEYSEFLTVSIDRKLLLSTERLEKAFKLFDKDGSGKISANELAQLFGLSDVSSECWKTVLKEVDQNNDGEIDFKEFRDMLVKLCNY
SMILES,growth inhibition [1],inhibition [2],inhibition [3],growth inhibition [4],outcome [5],outcome [6],outcome [7],outcome [8]
Cc1nc(C)c(CC(=O)Nc2ccc(-c3ccc(-c4nc5ccc(C(F)(F)F)cc5[nH]4)s3)cc2)s1,29%,57% (active),-8%,90% (active),inactive,inactive,inactive,inactive
CN1CCC(C(=O)Nc2cccc(-c3cccc(-c4nc5ccc(F)cc5[nH]4)c3)c2)CC1,27%,32%,0%,101% (active),inactive,inactive,inactive,inactive
CCOC(=O)c1ccc(NC(=O)N(Cc2ccc(-c3cccc(CN4CCNCC4)c3)cc2)C2CCN(Cc3ccccc3)CC2)cc1,55% (active),19%,4%,100% (active),inactive,inactive,inactive,inactive
Cc1cc(NC(=O)Nc2ccc3nccc(N4CCN(C)CC4)c3c2)ccc1Br,100% (active),31%,-2%,101% (active),inactive,inactive,inactive,inactive
Oc1ccc(CCNc2nc(NCCCOc3ccccc3-c3cccc(C(F)(F)F)c3)nc(N3CCNCC3)n2)cc1,5%,24%,-1%,93% (active),inactive,inactive,inactive,inactive
Fc1ccc(Nc2ccnc3cc(-c4ccc(CN5CCOCC5)o4)ccc23)c(Cl)c1,100% (active),42%,5%,101% (active),inactive,inactive,inactive,inactive
COc1cc(F)c2nccc([C@@H](O)CN3CCC(NCc4nc5c(F)cccc5[nH]4)CC3)c2c1,5%,11%,-4%,99% (active),inactive,inactive,inactive,inactive
COc1cc(C=CC(=O)N2CCC(CCN3CCC(c4c[nH]c5ccccc45)CC3)CC2)cc(OC)c1,23%,39%,-5%,92% (active),inactive,inactive,inactive,inactive
Cc1cc(CN2CCC(N3CC(c4ccccc4)(c4ccccc4)OCC3=O)C2)ccc1O (configuration not stated),52% (active),3%,3%,89% (active),inactive,inactive,inactive,inactive
COc1ccc(CCN(C)CCOc2ccc(NC(=O)c3cc(SC)cc4c(=O)c5ccccc5[nH]c34)cc2)cc1OC,44%,7%,0%,87% (active),inactive,inactive,inactive,inactive
COc1cc(C(=O)N2N=C(c3c(-c4ccccc4)c4cc(Br)ccc4[nH]c3=O)CC2c2cccc([N+](=O)[O-])c2)cc(OC)c1OC (configuration not stated),95% (active),1%,4%,93% (active),inactive,inactive,inactive,inactive
COc1ccc(-c2ccc(CNCc3ccsc3)cc2)cc1S(=O)(=O)NCCN1CCCC1,30%,22%,3%,94% (active),inactive,inactive,inactive,inactive
Cc1ncccc1C(=O)Nc1ccc(-c2cccc(-c3nc4c(C)cccc4[nH]3)c2)cc1,31%,6%,-5%,95% (active),inactive,inactive,inactive,inactive
CCCN(C(=O)c1ccccc1C)c1nnc(-c2ccccc2C)s1,65% (active),16%,-7%,90% (active),inactive,inactive,inactive,inactive
O=C(Nc1ccc(C(F)(F)F)cc1)Nc1cccc([N+](=O)[O-])c1,98% (active),20%,4%,101% (active),inactive,inactive,inactive,inactive
O=c1sn(-c2csc3ccccc23)c2ccccc12,54% (active),14%,-6%,94% (active),inactive,inactive,inactive,inactive
O=[N+]([O-])c1cccc(CNC2CCN(Cc3ccc(C(F)(F)F)cc3)CC2)c1,28%,0%,1%,99% (active),inactive,inactive,inactive,inactive
O=C(c1ccc(F)c2ccccc12)N1CCc2cc3nccc(N4CCN5CCC[C@H]5C4)c3cc21,54% (active),-8%,-5%,90% (active),inactive,inactive,inactive,inactive
Cc1c(CCNC(=O)CCCN2CC(C)CC(C)C2)c2ccccc2n1C (configuration not stated),100% (active),8%,-9%,87% (active),inactive,inactive,inactive,inactive
